Laboratory results from paper PMC4552634, “A New Set of Chemical Starting Points with Plasmodium falciparum Transmission-Blocking Potential for Antimalarial Drug Discovery” (PLoS ONE, 2015).
The campaign covered roughly 13,000 compounds. About 3,200 (25%) showed an effect of 50% or more. The list shows a part of the results.

Test system: P. falciparum stage V gametocytes
Set-up: BacTiter-Glo ATP luminescence viability of purified stage V gametocytes in 384-well plates, per cent inhibition versus DMSO
Conditions: 48 h, 5 µM; inhibitor

Question: For `N#Cc1ccc2c(c1)CN(C1CCC(NC(=O)C3=Cc4cc(Cl)ccc4OC3)CC1)CCC2` (stereo not drawn) [TCMDC-133501], which “% Inhibition” value is on record?
Answer: The value was -19.21%.

Question: `Nc1ccc(-c2nc3ccc(Cc4ccc5nc(-c6ccc(N)cc6)[nH]c5c4)cc3[nH]2)cc1` [TCMDC-123486] was tested. Which “% Inhibition” value did it give?
Answer: Its value is 52.65%.

Question: Which “% Inhibition” value does the source give for `Cc1cc(NCCC(=O)NCCOc2ccccc2)nc(Nc2ccccc2)n1` [TCMDC-134732] here?
Answer: Its value is 39.63%.

Question: How did the “% Inhibition” value turn out when `COc1cc(CNCCCCCCNCc2cc(OC)cc3ccccc23)c2ccccc2c1` [TCMDC-137823] was run?
Answer: Its value is 16.43%.

Question: `CC(C)N(Cc1ccc(-c2ccc(C(F)(F)F)cc2)cc1)C(=O)Cn1c(SCc2cccc(F)c2F)cc(=O)c2cc(CN3CCCCC3)ccc21` [TCMDC-141593] was tested. Which “% Inhibition” value did it give?
Answer: The value was 103.1%.

Question: `COc1ccc(NC(=O)NC2CCN(CCCCCNC(=O)/C=C/c3ccc(Cl)c(Cl)c3)C2)c(OC)c1` (stereo not drawn) [TCMDC-139525] was tested. Which “% Inhibition” value did it give?
Answer: The value was 95.6%.

Question: With `O=C(NCC1CCC(CNCCc2ccccc2)CC1)Nc1ccc(Cl)c(Cl)c1` (centres unmarked) [TCMDC-140704] as the compound, how does the “% Inhibition” value read?
Answer: Its value is -8.295%.

Question: How did the “% Inhibition” value turn out when `Cn1nc(-c2ccccc2F)c2cc(C(=O)NC3CCN(Cc4ccccc4)CC3)sc21` [TCMDC-123582] was run?
Answer: The value was 63.05%.

Question: How did the “% Inhibition” value turn out when `NC1CCN(c2nc(NCCCc3ccc(O)cc3)nc(NCc3cccc4ccccc34)n2)CC1` [TCMDC-133393] was run?
Answer: The value was 0.2406%.

Question: `FC(F)(F)COc1ccc(CCNCCCCNCCc2ccc(OCC(F)(F)F)c3ccccc23)c2ccccc12` [TCMDC-137282] was tested. Which “% Inhibition” value did it give?
Answer: Its value is 101.8%.

Question: For `CC(C)CNCc1cccc(-c2cccc(CN(C(=O)Nc3ccccc3)C3CCN(Cc4ccccc4)CC3)c2)c1` [TCMDC-140584], which “% Inhibition” value is on record?
Answer: The value was 53.9%.

Question: With `Cc1ccc(Nc2nc(NN=Cc3ccc(-c4ccc([N+](=O)[O-])cc4)o3)nc(N3CCOCC3)n2)cc1Cl` [TCMDC-123853] as the compound, how does the “% Inhibition” value read?
Answer: The value was 16.13%.

Question: How did the “% Inhibition” value turn out when `Cc1cc(N[C@@H](Cc2ccccc2)C(=O)NC2CCCC2)nc(NCCCOC(C)C)n1` [TCMDC-134821] was run?
Answer: The value was 40.66%.

Question: `COc1ccc2ncc(F)c([C@@H](O)CN3CCC(NCc4ccc5c(c4)NCCS5)CC3)c2n1` [TCMDC-135765] was tested. Which “% Inhibition” value did it give?
Answer: Its value is 82.34%.

Question: How did the “% Inhibition” value turn out when `O=C(/C=C/c1ccc(Cl)c(Cl)c1)NCCCN1CCC(c2c[nH]c3ccccc23)CC1` [TCMDC-139332] was run?
Answer: The value was 45.36%.

Question: `CCc1cn2c3c(cc(C(=O)N[C@@H](Cc4ccccc4)[C@H](O)CNCc4ccccc4C)cc13)N(C)S(=O)(=O)CC2` [TCMDC-135922] was tested. Which “% Inhibition” value did it give?
Answer: Its value is -22.32%.

Question: With `O=C(Nc1cc(Cl)cc(Cl)c1)c1cc(Cl)c(=O)n(Cc2ccc(Cl)cc2)c1` [TCMDC-123810] as the compound, how does the “% Inhibition” value read?
Answer: The value was 18.7%.

Question: Which “% Inhibition” value does the source give for `O=C(Nc1ccc(-c2cccc(-c3nc4ccc(C(F)(F)F)cc4[nH]3)c2)cc1)c1cccnc1` [TCMDC-136926] here?
Answer: Its value is 86.45%.

Question: For `Oc1c(C=Nn2cnnc2)sc2ccccc12` [TCMDC-125759], which “% Inhibition” value is on record?
Answer: Its value is -2.761%.

Question: Which “% Inhibition” value does the source give for `Cc1cc(NCCc2ccccc2)nc(/N=C(\N)Nc2cccc(F)c2)n1` [TCMDC-138373] here?
Answer: Its value is 55.97%.

Question: For `O=C(C=Cc1ccc(Cl)c(Cl)c1)NCCCCCN1CCCC(CCCNC(=O)c2cccs2)C1` (centres unmarked) [TCMDC-139576], which “% Inhibition” value is on record?
Answer: Its value is 12.1%.

Question: For `COc1ccc(C(C)Nc2nc(N)c3cc(OC)c(OC)cc3n2)cc1.Cl` (centres unmarked) [TCMDC-131891], which “% Inhibition” value is on record?
Answer: Its value is 10.29%.

Question: For `O=C(Nc1cccc(CN2CCN(Cc3ccc(O)cc3)CC2)c1)c1cc2ccccc2s1` [TCMDC-134624], which “% Inhibition” value is on record?
Answer: The value was 6.138%.

Question: For `CCCSc1nc2c(c(=O)n1CCc1ccccc1)C1(CCCC1)Cc1ccccc1-2` [TCMDC-123890], which “% Inhibition” value is on record?
Answer: The value was -17.67%.

Question: With `N#Cc1cccc(Nc2nccc(NCC(O)c3cccc(C(F)(F)F)c3)n2)c1` (centres unmarked) [TCMDC-136580] as the compound, how does the “% Inhibition” value read?
Answer: Its value is -40.58%.

Question: With `COc1ccc2nccc([C@@H](O)CN3CCC(NCc4nc5c(cc4F)SCC(=O)N5)C(F)C3)c2c1` (some centres unmarked) [TCMDC-141681] as the compound, how does the “% Inhibition” value read?
Answer: The value was -15.96%.

Question: How did the “% Inhibition” value turn out when `CCCc1cc(OC)c(CC2c3cccc(O)c3CCN2C)cc1OC` (stereo not drawn) [TCMDC-137435] was run?
Answer: The value was 12.33%.

Question: `CC(C)NCc1ccc(OCc2cccc(COc3ccc(CNC(C)C)cc3I)c2)c(I)c1` [TCMDC-137259] was tested. Which “% Inhibition” value did it give?
Answer: Its value is 114.3%.

Question: Which “% Inhibition” value does the source give for `CCC(C)Oc1ccc(CCCON2C(N)=NC(N)=NC2(C)C)cc1` (stereo not drawn) [TCMDC-131784] here?
Answer: The value was 25.06%.

Question: How did the “% Inhibition” value turn out when `CC(C)CNCc1cccc(-c2cccc(CN(CCCN3CCN(C)CC3)C(=O)/C=C/c3ccccc3)c2)c1` [TCMDC-140541] was run?
Answer: The value was 106.7%.

Question: How did the “% Inhibition” value turn out when `O=C(/C=C/c1ccc(Cl)c(Cl)c1)NC1CCN(CCCNC(=O)c2cccc(Cl)c2)CC1` [TCMDC-133356] was run?
Answer: The value was 10.9%.

Question: With `CS(=O)(=O)c1ccc(-c2cc(C(F)(F)F)nc(N[C@@H]3CCCC[C@H]3OCc3ccccc3)n2)cc1` [TCMDC-138567] as the compound, how does the “% Inhibition” value read?
Answer: Its value is -4.461%.

Question: Which “% Inhibition” value does the source give for `CC(C)(CNCc1ccc(F)c(F)c1)c1nc(-c2ccc(Cl)c(O)c2)c(-c2ccncc2)[nH]1` [TCMDC-140672] here?
Answer: Its value is -67.6%.

Question: Which “% Inhibition” value does the source give for `COc1ccc(Cn2c(=O)[nH]c3cc(C(=O)NC4CCN(Cc5ccccc5)CC4)ccc3c2=O)cc1` [TCMDC-123588] here?
Answer: Its value is -15.29%.

Question: `Cc1sc(N2CCCCC2)nc1C(=O)Nc1ccc(F)cc1C(F)(F)F` [TCMDC-134301] was tested. Which “% Inhibition” value did it give?
Answer: The value was -22.08%.

Question: How did the “% Inhibition” value turn out when `CCC(C)OC(=O)C1=C(C)NC2=C(C(=O)CC(c3ccc(OC)c(OC)c3)C2)C1c1cccc(O)c1` (centres unmarked) [TCMDC-125634] was run?
Answer: Its value is 29.96%.

Question: With `CC(=O)Nc1cc(C(=O)Nc2cccc(-c3csc(-c4nc5ccccc5[nH]4)c3)c2)ccc1C` [TCMDC-132397] as the compound, how does the “% Inhibition” value read?
Answer: Its value is -24.51%.

Question: Which “% Inhibition” value does the source give for `COc1ccc(-n2c(=O)c3c(n4c(SC(C)C)nnc24)-c2ccccc2CC32CCCCC2)cc1` [TCMDC-125706] here?
Answer: Its value is 19.59%.

Question: `CCCNC(=O)c1ccc(N2CCC(c3ccccc3C)CC2)nc1` [TCMDC-134583] was tested. Which “% Inhibition” value did it give?
Answer: The value was 17.76%.

Question: Which “% Inhibition” value does the source give for `COc1ccc(-c2cnc3[nH]cc(-c4ccc(CCC(=O)O)cc4)c3c2)cn1` [TCMDC-136240] here?
Answer: The value was 35.75%.

Question: `COc1ccc(Cl)cc1N1CCN(CCCNC(=O)c2ccc(-c3nc4cc(Cl)c(Cl)cc4[nH]3)c(C)c2)CC1` [TCMDC-140082] was tested. Which “% Inhibition” value did it give?
Answer: Its value is -14.21%.

Question: `O=C(Cc1cccc(Cl)c1)N1CCc2cc3nccc(N4CCN5CCC[C@H]5C4)c3cc21` [TCMDC-140038] was tested. Which “% Inhibition” value did it give?
Answer: Its value is 0.313%.

Question: How did the “% Inhibition” value turn out when `COc1ccc2nc3cc(Cl)ccc3c(NCc3ccccc3)c2c1.Cl` [TCMDC-137663] was run?
Answer: Its value is -68.8%.

Question: With `O=C(Nc1cc(C(F)(F)F)cc(C(F)(F)F)c1)c1cc(Cl)ccc1O` [TCMDC-125465] as the compound, how does the “% Inhibition” value read?
Answer: Its value is 22.2%.

Question: `COc1cccc(CN2CCC(C(=O)Nc3ccc(-c4nc5ccccc5[nH]4)cc3)CC2)c1` [TCMDC-124615] was tested. Which “% Inhibition” value did it give?
Answer: The value was -54.81%.

Question: `COCCn1c(-c2cccc(Cl)c2)nn(-c2ccc([N+](=O)[O-])cc2Cl)c1=S` [TCMDC-135130] was tested. Which “% Inhibition” value did it give?
Answer: Its value is 91.77%.

Question: `Cc1[nH]c(C)c(-c2ccc(-c3ccc(F)cc3)cc2)c(=O)c1Br` [TCMDC-137421] was tested. Which “% Inhibition” value did it give?
Answer: The value was 28.52%.
